High-throughput results deposited in PubChem by The Scripps Research Institute Molecular Screening Center.
TEAD-YAP block – TEAD-YAP interaction inhibition, primary screen, TEAD-YAP interaction inhibitor project, luminescence, HEK-TIYL cells | TEAD-Gal4/YAP UAS-luciferase luminescence | inhibition, % at 9.12 µM | 640,000 compounds, 1.4% hits | AID 1259422, 2018; in the data active = inhibition above about 32%;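 note: 0% = median of test compound wells and 100% = reference inhibitor wells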
FBW7 activator – FBW7 E3 ligase activators, primary screen, biochemical, AlphaScreen, human; F-box/WD repeat-containing protein 7 (Homo sapiens), Q969H0; AlphaScreen FBW7–phospho-cyclin E peptide binding, activator screen; normalized activity (activation), % at 26.1 µM; 650,000 compounds, 0.13% hits; in the data active = normalized activity above about 1.9%;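 note: purified mutant Fbw7 with reduced substrate affinity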
MITF inh – MITF inhibitors, primary screen, biochemical, AlphaScreen, human | Microphthalmia-associated transcription factor (Homo sapiens), O75030 | AlphaScreen MITF homodimerization, bead proximity signal | inhibition, % at 2.6 µM | 650,000 compounds, 0.91% hits | AID 1259374, 2018; in the data active = inhibition above about 50%;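 note: 0% = vehicle wells with protein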
GPR151 ag – activators of human GPR151, primary screen, cell-based, PathHunter beta-arrestin, luminescence | activation, % at 11.2 µM | 650,000 compounds, 1% hits | PathHunter beta-arrestin GPR151 cells | G-protein coupled receptor 151 (Homo sapiens), Q8TDV0; in the data active = activation above about 4.9%;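 note: 0% = median of compound wells and 100% = cells with positive control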
Target sequence (Q8TDV0 whole entry, looked up): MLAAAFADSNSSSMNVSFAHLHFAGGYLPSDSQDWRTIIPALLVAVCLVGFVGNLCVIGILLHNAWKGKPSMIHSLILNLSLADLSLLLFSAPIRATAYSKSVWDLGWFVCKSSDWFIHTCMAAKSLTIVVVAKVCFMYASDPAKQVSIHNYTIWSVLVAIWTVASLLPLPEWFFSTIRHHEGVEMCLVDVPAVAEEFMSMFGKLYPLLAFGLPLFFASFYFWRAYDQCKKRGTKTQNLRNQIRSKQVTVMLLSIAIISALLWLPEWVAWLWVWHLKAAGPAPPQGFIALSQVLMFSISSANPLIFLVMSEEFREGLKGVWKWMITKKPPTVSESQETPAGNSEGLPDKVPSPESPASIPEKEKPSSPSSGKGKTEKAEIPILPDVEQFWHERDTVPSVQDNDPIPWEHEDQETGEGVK
GPR151 confirm – GPR151 activators, triplicate retest, confirmation, cell-based, PathHunter beta-arrestin, luminescence. shares compounds with GPR151 ag. GPR151 PathHunter beta-arrestin cells, 90 min; % of EA-reagent control over plate median. activation, % at 11.2 µM. 6,700 tested, under 10 active. AID 1508609, 2020;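 active = mean percent activation across replicates above the confirmation screen cutoff of 4.91%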
GPR119 counter – GPR119 activators in beta-arrestin cells, counter-screen for GPR151 activator project, cell-based, PathHunter beta-arrestin, luminescence, triplicate. shares compounds with GPR151 ag. 90 min; 0 = compound-well median, 100 = enzyme-acceptor control. activation, % at 11.2 µM. 6,700 compounds, 0.3% hits. AID 1508611, 2020;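 active = mean percent activation in the counterscreen above 29.09%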;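 note: counterscreen on off-target GPR119 to flag nonselective hits from the GPR151 activator screen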
An asterisk follows results filed as active; x = not tested or not shown; ! = not active in a repeat. Shown are actives, neighbours in structure and some others; about 3.4% of the full set was active somewhere.

SMILES	TEAD-YAP block	FBW7 activator	MITF inh	GPR151 ag	GPR151 confirm	GPR119 counter
N#Cc1ccc(NC(=O)CSc2n[nH]c(-c3cccs3)n2)cc1Cl	-3	0	-2	11*	0	13
O=C1C=C2C=C[C@H]3C[C@]2(O1)[C@@H]1CCCCN13	-3	0	23	9.6*!	-1	-12
O=C(O)CCn1cc(C=C2C(=O)NC(=O)NC2=O)c(-c2ccc(Br)cc2)n1	15	0	1	5.4*	3	-3
CCN1CCN(Cc2ccccc2Cl)CC1	10	0	-11	0	x	x
C=CCOC(=O)C1=C(C)OC(N)=C(C(=O)OCc2ccccc2)C12C(=O)Nc1ccccc12 (stereo not given)	8	0	20	6.3*	1	3
O=C(Cc1cc(=O)[nH]c(=O)[nH]1)N1CCN(Cc2ccccc2)CC1	10	0	-6	-1	x	x
CN(C)S(=O)(=O)c1ccc(C(=O)N2CCC(=O)CC2)cc1	3	0	0	0	x	x
CN1CCN(Cc2ccc([N+](=O)[O-])o2)CC1	-2	0	48	0	x	x
COc1cc(C2C([N+](=O)[O-])=C(N)Oc3c2c(=O)oc2ccccc32)ccc1O (stereo not given)	26	0	3	5.7*	0	-4
COc1ccc2c(c1)COC1(CCN(C(=O)Nc3ccc(N(C)C)cc3)CC1)O2	2	0	-17	-1	x	x
C=CCOC(=O)C1=C(C)OC(N)=C(C(=O)OCCOC)C12C(=O)Nc1ccccc12 (stereo not given)	7	0	-2	-1	x	x
Brc1csc(CNCCc2ccccc2)c1	7	0	11	0	x	x
Cc1ccc(C)c(CN2CC3CC(C2)c2cccc(=O)n2C3)c1 (stereo not given)	-14	0	-1	0	x	x
O=C1NC(=O)N(Cc2ccco2)C(=O)/C1=C\c1ccco1	-3	-1	31	-1	x	x
CC(C)P(=O)(Nc1ccccc1)C(C)C	4	0	1	8.0*	0	7
CCOc1ccccc1N1CCN(Cc2cccnc2)CC1	5	0	40	5.5*	0	11
C=CCOc1ccccc1/C=C/[N+](=O)[O-]	-1	0	-5	7.3*	0	6
CCc1cccc2c(CCN)c(C)[nH]c12	10	0	33	-2	x	x
C[C@H](N)[C@H](O)c1ccc(O)c(O)c1	-2	0	84*	5.7*!	1	5
O=c1c(-c2ccccc2)coc2c(CN3CCCCC3)c(O)ccc12	8	0	3	5.1*	-1	-8
COc1cc(/C=C2\C(=O)NC(=O)N(Cc3ccccc3)C2=O)cc(OC)c1O	-3	-1	-5	-1	x	x
CC(C)OP(=O)(CN1CCOCC1)OC(C)C	8	0	-19	-1	x	x
C[C@@H]1O[C@@H](O[C@H]2C[C@@H](O)[C@]3(CO)[C@H]4[C@H](O)C[C@]5(C)[C@@H](C6=CC(=O)OC6)CC[C@]5(O)[C@@H]4CC[C@]3(O)C2)[C@H](O)[C@H](O)[C@H]1O	103*	0	7	5.7*!	3	128*
Cc1cccc(C)c1-n1c(C)nc2ccccc2c1=O	-2	0	15	0	x	x
COc1ccc(CC(=O)N2CCN(Cc3nc(-c4ccc(Cl)cc4)cs3)CC2)cc1OC	61*	1	8	15*	0	4
SMILES	TEAD-YAP block	FBW7 activator	MITF inh	GPR151 ag	GPR151 confirm	GPR119 counter
COCC(C)N1Cc2ccccc2C1=N (stereo not given)	5	0	-6	-1	x	x
O=C(Cc1ccsc1)N1CCCC(N2CCOCC2)C1 (stereo not given)	-2	0	11	5.8*	0	4
CCN(CC)c1ccc(/C=C\[N+](=O)[O-])c(C)c1	7	0	-10	6.7*	1	18
CC/C(=C\c1sc2ccc(OC)cc2[n+]1CC)SC (tested in a mixture with another compound)	4	0	10	0	x	x
Cc1ccc2onc(CC(=O)N3CCN(C)CC3)c2c1	-14	0	12	-2	x	x
C[C@H](N)Cn1nc(-c2cccs2)oc1=O	-6	0	6	0	x	x
Cc1ccc(C2=CCN(CC(=O)NCc3ccc4c(c3)OCO4)CC2)o1	-1	0	14	1	x	x
N#CC1=C(N)Oc2c(c(=O)oc3ccccc23)C1c1ccc(Cl)c(Cl)c1 (stereo not given)	11	0	-3	-1	x	x
COc1ccc(C=C2C(=O)NC(=O)NC2=O)c2ccccc12	1	0	2	1	x	x
CN1CCN(c2ccc([N+](=O)[O-])c(NCCO)c2)CC1	0	0	-4	11*	0	1
CC(C)(C)c1ccc2c(c1)OP(=O)(O)C=C2c1ccccc1	-3	0	15	0	x	x
N#CC1=C2NC(=O)c3c(sc4c3CCCCC4)N2C2=C(C(=O)CCC2)C1c1ccc(Cl)cc1Cl (stereo not given)	-8	0	24	1	x	x
CCOc1cccc(CNC2CN3CCC2CC3)c1 (stereo not given)	4	0	-6	6.9*	0	5
COc1cc(C=C(C#N)C#N)cc(O)c1O	1	0	8	-1	x	x
COc1cccc([C@H](C)NC(=O)c2cn(CCN3CCCC3)c3cc(-c4cn[nH]c4)ccc23)c1	-3	0	16	11*	0	1
CCN(Cc1ccccc1)C(=O)C(Cl)(Cl)Cl	5	0	2	6.0*	-1	2
Cc1c(Cl)cccc1-n1c(/C=C/c2ccccc2)nc2ccccc2c1=O	-4	0	-11	0	x	x
COc1cc2c(cc1O)[C@@H]1Cc3ccc(OC)c(O)c3CN1CC2	44*	0	14	6.0*	1	-13
C=CCN1C(=O)/C(=C/c2ccc(Cl)cc2Cl)C(=O)NC1=S	4	0	9	9.1*	-1	-8
CCCCc1nc2ccccc2c(=O)n1-c1cccc(C)c1	3	0	3	0	x	x
COc1cc(C=C2C(=O)NC(=S)NC2=O)ccc1OC(=O)c1ccc(C)cc1	1	0	13	6.6*	-1	2
